Screens deposited in PubChem by Broad Institute.
Shown is part of a subset that was picked to be rich in hits.
EZH2 inh: EZH2 (human) methyltransferase inhibition | Q15910 | PRC2 H3K27 methylation, DELFIA TRF, 1 h | inhibition, % at 12.5 µM | actives 0.35% (n = 57,000) | AID 651548;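 active means mean inhibition of replicates at least 50% and every single replicate also reaching 50%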;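 further: dimethyl H3K27 on biotinylated H3 21-44 peptide detected by antibody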
Target sequence (Q15910 whole entry, looked up): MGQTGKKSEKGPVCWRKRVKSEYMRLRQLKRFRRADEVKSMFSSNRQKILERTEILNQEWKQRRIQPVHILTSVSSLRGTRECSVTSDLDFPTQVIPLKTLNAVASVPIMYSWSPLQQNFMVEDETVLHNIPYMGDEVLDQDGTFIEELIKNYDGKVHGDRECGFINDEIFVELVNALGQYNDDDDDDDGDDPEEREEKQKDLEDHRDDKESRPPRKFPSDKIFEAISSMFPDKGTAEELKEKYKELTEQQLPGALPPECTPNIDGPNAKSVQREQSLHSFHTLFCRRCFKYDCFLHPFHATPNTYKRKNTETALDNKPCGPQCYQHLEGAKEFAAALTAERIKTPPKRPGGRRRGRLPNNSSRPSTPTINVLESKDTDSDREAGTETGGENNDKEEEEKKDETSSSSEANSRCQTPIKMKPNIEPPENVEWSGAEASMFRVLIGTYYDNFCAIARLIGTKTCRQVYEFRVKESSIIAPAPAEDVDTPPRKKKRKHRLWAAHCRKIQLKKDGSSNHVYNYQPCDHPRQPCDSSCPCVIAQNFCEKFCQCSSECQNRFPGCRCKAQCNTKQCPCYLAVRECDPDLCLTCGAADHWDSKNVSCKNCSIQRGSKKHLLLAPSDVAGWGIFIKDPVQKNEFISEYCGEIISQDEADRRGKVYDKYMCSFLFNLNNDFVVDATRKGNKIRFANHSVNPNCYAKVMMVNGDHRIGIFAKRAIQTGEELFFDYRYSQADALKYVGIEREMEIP
Large screens that a line does not name were inactive.

COc1cccc(NC(=O)CC2NC3CCCCC3NC2=O)c1 (configuration not stated)	none
C[C@@H]1O[C@@H](O[C@@H]2[C@@H](O)[C@H](Oc3cc(O)c4c(c3)OC(c3ccc(O)cc3)CC4=O)O[C@H](COC3OCC(O)C(O)C3O)[C@H]2O)[C@H](O)[C@H](O)[C@H]1O (some centres not stated)	none
Cc1cc(Br)c(S(=O)(=O)NCc2ccccn2)cc1C	none
CC1(C)CC(=O)C2=C(C1)N(CC1CCCO1)C(=O)C2(NC(=O)c1ccccc1)C(F)(F)F (configuration not stated)	none
O=C(Cn1cnc2ccccc2c1=O)Nc1ccccc1[N+](=O)[O-]	none
CC(=O)Nc1ccc(NC(=O)CN(c2ccc(Cl)c(C(F)(F)F)c2)S(C)(=O)=O)cc1	none
Cc1ccc(NC(=O)C(=O)NCCc2c[nH]c3ccccc23)cc1Cl	none
O=C(CCCCCCC(=O)Nc1ccccc1O)N/N=C/c1ccc(O)c(O)c1	none
CC(=O)c1ccc(NC(=O)CSc2nc(-c3ccccc3)c(C#N)c(=O)[nH]2)cc1	none
CCCc1ccc(-c2cc(C(=O)NCc3cnn(C)c3)c3ccccc3n2)cc1	none
COc1ccccc1-c1nnc(SCC(=O)c2ccc([N+](=O)[O-])cc2)o1	none
O=C(CCCCCCC(=O)Nc1ccccc1O)N/N=C/c1ccc(F)cc1	none
O=C(Nc1ccc(OCc2nc3ccccc3s2)cc1)c1cccc(I)c1	none
COc1cc(/C=C/c2cc(O)cc(O[C@@H]3O[C@H](CO)[C@@H](O)[C@H](O)[C@H]3O)c2)ccc1O[C@@H]1O[C@H](CO)[C@@H](O)[C@H](O)[C@H]1O	none
COc1cc(NC(=O)CC2NC3CCCCC3NC2=O)cc(OC)c1 (configuration not stated)	none
COC(=O)c1ccccc1NC(=O)CSc1ncnc2sc3c(c12)CCC(C)C3 (configuration not stated)	none
Cc1cc(=O)[nH]c(SCCOc2ccc(C(=O)c3ccccc3)cc2)n1	none
O=C(CCCCCC(=O)N/N=C/c1ccc(Br)o1)NO	none
N#Cc1c(NC(=O)CSc2n[nH]c(-c3ccc(Cl)cc3Cl)n2)sc2c1CCCC2	EZH2 inh 52
O=[N+]([O-])c1cccc(S(=O)(=O)NCCOc2cccc3cccnc23)c1	none
COc1ccc(OC)c(NC(=O)CC2NCCNC2=O)c1 (configuration not stated)	none
CCCCCCCCCCC(C)(C)C(=O)Nc1c(OC)cc(OC)cc1OC	EZH2 inh 84.8
COc1cccc(C(=O)OCc2nc3ccccc3s2)c1	EZH2 inh 53
N#C[C@@H](O[C@@H]1O[C@H](CO)[C@@H](O)[C@H](O)[C@H]1O[C@@H]1O[C@H](CO)[C@@H](O)[C@H](O)[C@H]1O)c1ccccc1	none
COc1ccc(OC)c(NC(=O)C2=C(C)NC(=O)NC2c2ccc(OC)cc2OC)c1 (configuration not stated)	none
COC(=O)CCCCCCC(=O)N/N=C/c1ccc(OCCO)cc1	none
COc1ccc(C2Oc3c(OC)cc(/C=C/COC4OC(CO)C(O)C(O)C4O)cc3C2CO)cc1OC (configuration not stated)	none
O=C(CNS(=O)(=O)c1ccc(Br)cc1)Nc1cccc2ccccc12	none
O=C(COc1ccccc1)Nc1ccc2oc(-c3ccc(Cl)cc3)nc2c1	none
O=C(N/N=C/c1ccc(-c2cccc(Cl)c2)o1)c1ccccn1	none
CS(=O)(=O)N(CC(=O)Nc1ccc(Cl)c(C(F)(F)F)c1)c1cccc(C(F)(F)F)c1	none
CCOC(=O)CC(c1ccccc1)S(=O)(=O)O (configuration not stated)	none
CC1OC(OCC2OC(Oc3cc(O)c4c(=O)c(-c5ccc(O)cc5)coc4c3)C(O)C(O)C2O)C(O)C(O)C1OC1OC(CO)C(O)C(O)C1O (configuration not stated)	EZH2 inh 64
CC(C)(C)c1nc2scc(-c3ccc(Cl)cc3)n2n1	none
O=C(NC1CC1)C1=C[C@H](c2csc3ccccc23)C[C@H](OCc2ccc(CO)cc2)O1	none
O=C(COc1ccc2c(-c3ccccc3)cc(=O)oc2c1)c1ccccc1	none
CCCCN(CCCC)c1ccc(/C=N/NC(=O)CCCCCCC(=O)OC)cc1	EZH2 inh 80
COc1cccc2cc(C(=O)C3C(=O)C(=O)N(CCCN4CCOCC4)C3c3cccnc3)oc12 (configuration not stated)	none
Cc1nnc(SCC(=O)c2c(C)[nH]c3ccccc23)s1	none
COC(=O)CCCCCCC(=O)N/N=C/c1cccc(Oc2ccccc2)c1	EZH2 inh 56
C[C@@H]1O[C@@H](O[C@H]2[C@H](Oc3cc(O)c4c(=O)cc(-c5ccc(O)cc5)oc4c3)O[C@H](CO)[C@@H](O)[C@@H]2O)[C@H](O)[C@H](O)[C@H]1O	none
O=C(NCc1ccco1)c1ccc(NC(=O)c2ccccc2)cc1	none
CCCCCCCCC(=O)NCc1cc(OC)c(O)cc1I	none
CNC(=O)c1cc(Oc2ccc(NC(=O)Nc3ccc(Cl)c(C(F)(F)F)c3)cc2)ccn1	EZH2 inh 57
N#C/C(=C/c1ccc(O)c(O)c1)C(=O)Nc1ccccc1	none
COc1cc(C2OCC3(OC4OC(CO)C(O)C(O)C4O)C(c4ccc(O)c(OC)c4)OCC23)ccc1O (configuration not stated)	none
Clc1ccc(CSc2nnc(-c3ccco3)n2Cc2ccco2)c(Cl)c1	none
Cc1ccc(C(=O)N(CC(N)=O)CC(N)=O)cc1	none
Fc1ccccc1-c1nnc(SCc2ccc(Br)cc2)n1Cc1ccco1	EZH2 inh 79
COC(=O)CCCCCCC(=O)N/N=C/c1ccc(-c2cccc(Cl)c2)o1	EZH2 inh 54
CCCCN(CCCC)c1ccc(/C=N/NC(=O)c2ccccc2O)cc1	none
[N-]=[N+]=Nc1cccc(C(=O)N2CCN(c3ccccc3)CC2)c1	none
NC(=O)[C@@H]1[C@H]2C(=O)O[C@H](c3ccccc3)[C@H](c3ccccc3)N2[C@H](c2ccc(OCCO)cc2)[C@@]12C(=O)Nc1ccc(C#CC3(O)CCCCCC3)cc12	none
O=C(CSc1nc2ccccc2s1)NO	none
CCn1c(SCC(=O)Nc2c(Cl)cc(Cl)cc2Cl)nnc1-c1ccccc1Cl	none
O=C(NO)c1ccc(C(=O)N/N=C/c2c(O)cc(O)cc2O)cc1	none
CO[C@@H]1CN(C)C(=O)c2ccc(NS(=O)(=O)c3cccc(F)c3)cc2OC[C@H](C)N(Cc2cc(F)ccc2F)C[C@@H]1C	EZH2 inh 53.7
COc1cc(C2c3c(cc(OC)c(O)c3OC)CC(CO)C2COC2OC(CO)C(O)C(O)C2O)cc(OC)c1O (configuration not stated)	EZH2 inh 100.6
Cc1ccc(-c2cc3ccccn3c2C(=O)CSc2nnc(C)s2)cc1	EZH2 inh 52.8
CO[C@@H]1CN(C)C(=O)c2ccc(NS(=O)(=O)c3cccc(F)c3)cc2OC[C@@H](C)N(Cc2cc(F)ccc2F)C[C@@H]1C	none
O=C(CCN1C(=O)c2ccccc2S1(=O)=O)Nc1ccc(Oc2ccccc2)cc1	none
O=C(CSc1nnc(-c2ccccc2Br)o1)c1ccc2c(c1)OCCO2	none
Cc1ccc(SCc2[nH]n(-c3nc4ccccc4s3)c(=O)c2C=NCc2ccco2)cc1	none
Cc1cc(C)c2oc(-c3ccc(NC(=O)COc4ccccc4[N+](=O)[O-])cc3)nc2c1	none
COC(=O)c1c(-c2ccccc2)csc1NC(=O)C1CCCCC1C(=O)O (configuration not stated)	none
C=Cc1ccc(O[C@@H]2O[C@H](CO[C@@H]3O[C@@H](C)[C@H](O)[C@@H](O)[C@H]3O)[C@@H](O)[C@H](O)[C@H]2O)cc1	EZH2 inh 87.2
Nc1c(S(=O)(=O)O)cc(Nc2ccc(Cl)cc2)c2c1C(=O)c1ccccc1C2=O	EZH2 inh 68
O=C(COc1ccc(Br)cc1)Nc1ccc(Cl)c(-c2nc3ncccc3o2)c1	none
COc1c(O)cc2c(=O)oc3c(OC)c(O[C@@H]4OC[C@@H](O)[C@H](O)[C@H]4O)cc4c(=O)oc1c2c34	EZH2 inh 80.2
C=CCOC(=O)C1=C[C@H](c2coc3ccccc3c2=O)C[C@H](OCc2ccc(CO)cc2)O1	none
COc1ccc(OC)c(S(=O)(=O)N(C)CC(=O)Nc2ccc(C(F)(F)F)cc2)c1	none
Cc1ccccc1CN(CC(N)=O)S(=O)(=O)c1ccc(Cl)cc1	none
COc1ccc(Cl)cc1NC(=O)CSc1nnc(N)s1	none
